ClpP mod – qHTS Assay for Activators of ClpP | 340,000 tested, 1.9% active | AID 651965, 2013 | ATP-dependent Clp protease proteolytic subunit (Bacillus subtilis (strain 168)), P80244 | purified B. subtilis ClpP, FRET peptide cleavage, 20 min | Potency, µM (series often up to 57.5 µM), for the others: at the top dose activity change, negative = active; active = well fitted falling curve with a large enough effect; inconclusive = small, poorly fitted or top-dose-only effect; inactive = no such curve, though single readings can be large or run the other way; also: potency is read from the fitted curve at half-maximal effect; the source files actives as falling curves though it sought activators and does not explain the sign; nearly all actives have a fitted effect of over 65% in size
Target sequence (P80244 whole entry, looked up): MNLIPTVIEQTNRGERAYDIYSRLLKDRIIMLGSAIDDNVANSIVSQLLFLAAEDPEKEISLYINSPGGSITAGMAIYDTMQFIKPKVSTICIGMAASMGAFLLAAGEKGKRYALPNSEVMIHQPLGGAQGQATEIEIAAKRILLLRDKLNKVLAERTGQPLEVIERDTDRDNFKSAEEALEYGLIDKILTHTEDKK
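Buffer: 100 mM Tris/HCl pH8, 100 mM KCl, 0.05% low protease BSA, 2.5% glycerol, 0.01% Tween-20. ClpP 10 microg/mL final; 20 min RT; delta FRET normalized to ADEP and DMSO controls.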
IL-1B inflam inh – inflammasome signaling inhibition, IL-1 beta readout; THP-1 LPS/ATP IL-1B secretion, AlphaLISA, 16 h; active compounds read low; activity change, % at 57.5 µM; 360,000 tested, 4.7% active; in the data active = activity change below about -50%; inconclusive = mostly about -30% to -49%; also: % is scaled to controls: 0 for no effect and ±100 for the full control effect
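THP-1 cells pretreated 1 hr with compounds (up to 57.5 uM final), then stimulated with LPS (250 ng/mL final) plus ATP (1.25 mM final); secreted IL-1B measured by AlphaLISA after 16 hr, decreased signal indicating inhibition.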
DRD3 agonist – D3 dopamine receptor (human) agonism; P35462; D3R DiscoveRx beta-arrestin cells, luminescence, 90 min; max activation, %; 410,000 tested, 0.58% active; in the data active = max activation above about 30%; also: 0% is about no effect
Target sequence (P35462 whole entry, looked up): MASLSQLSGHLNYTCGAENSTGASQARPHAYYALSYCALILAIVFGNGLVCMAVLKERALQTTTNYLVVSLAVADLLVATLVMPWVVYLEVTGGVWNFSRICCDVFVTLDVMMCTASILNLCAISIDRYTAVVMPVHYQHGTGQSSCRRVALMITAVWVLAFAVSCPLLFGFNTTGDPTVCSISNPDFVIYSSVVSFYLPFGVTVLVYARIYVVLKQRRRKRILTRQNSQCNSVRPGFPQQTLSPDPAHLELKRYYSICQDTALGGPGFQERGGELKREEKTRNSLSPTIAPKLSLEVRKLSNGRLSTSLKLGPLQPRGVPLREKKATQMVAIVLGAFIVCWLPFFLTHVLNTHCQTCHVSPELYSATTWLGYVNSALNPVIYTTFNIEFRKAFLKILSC
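Agonist-mode cell screen: cells plated at 1500/well and incubated overnight at 37 °C, then exposed to library compounds for 90 min at 37 °C. Detection reagent was added for 30–60 min at room temperature, and luminescence was read.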
TDP1 cell CPT – DT40-hTDP1 cell growth loss with CPT. chicken DT40 Tdp1-/-;hTDP1 cells + 20 nM CPT, ATP luminescence, 48 h. 420,000 tested, 12% active. Potency, µM (highest dose often 46.2 µM), without a hit: at the top dose activity change, negative = growth inhibition, most hits filed as inhibitors; also: potency is read from the fitted curve at half-maximal effect; % is scaled to controls: 0 for no effect and ±100 for the full control effect; nearly all actives have a fitted effect of over 55% in size
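Cell growth measured by CellTiter-Glo luminescence after a minimum 48 h, 37 C compound exposure with 20 nM CPT in Tdp1-knockout DT40 cells stably expressing hTDP1, seeded 400/well; qHTS titration format.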
TDP1 cell noCPT – qHTS for Inhibitors of human tyrosyl-DNA phosphodiesterase 1 (TDP1): qHTS in cells in absence of CPT; 420,000 tested, 15% active; DT40 Tdp1-/- hTDP1 cells, no CPT, ATP luminescence, 48 h; Potency, µM (doses to about 46.2 µM), for the others: at the top dose activity change, negative = growth inhibition, usual class: inhibitors; also: potency is read from the fitted curve at half-maximal effect; % is scaled to controls: 0 for no effect and ±100 for the full control effect; nearly all actives have a fitted effect of over 55% in size
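Seeded 400 DT40-hTDP1 cells/well (vehicle DMSO, no 20 nM CPT); pinned compounds; ≥48 hr at 37 °C; CellTiter-Glo luminescence as viability measure.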
DRD3 antagonist – D3 dopamine receptor (human) antagonism; P35462; D3R cells, DiscoveRx beta-arrestin luminescence, antagonist mode; active compounds read low; max response, negative = inhibition, %; 360,000 tested, 2.5% active; AID 652054; in the data active = max response below about -50%; inconclusive = no clear call, values can overlap the other calls; also: % is scaled to controls: 0 for no effect and ±100 for the full control effect
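Cells expressing the human receptor were seeded at 1500 cells/well, incubated overnight at 37 degrees C in 5% CO2, then exposed to library compounds with dopamine controls for 90 minutes at 37 degrees C before luminescent detection.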
Numbers without * were called inactive; i = inactive; ? = inconclusive; . = not tested or not shown. The list is not random: actives were taken first. Their share in the collection is about 21%. Unless noted, calls follow the shape of the dose curve; as a rule, active = well fitted inhibition curve with a large enough effect; inconclusive = small, poorly fitted or top-dose-only effect; inactive = flat fitted curve, though single readings scatter.

SMILES | ClpP mod | IL-1B inflam inh | DRD3 agonist | TDP1 cell CPT | TDP1 cell noCPT | DRD3 antagonist
COc1ccc(OC)c(NC(=O)COC(=O)CCc2nc3ccccc3c(=O)[nH]2)c1 | -1% | 28 | -2 | -7% | -2% | -27
NC(=O)C1CCN(C(=O)CC2(CC(=O)O)CCCC2)CC1 | . | -7 | 1 | 8% | -2% | 7
O=C(Nc1nc(-c2ccccn2)cs1)C1COc2ccccc2O1 (configuration not stated) | -6% | 94 | -5 | 3.3µM* | 5.2µM* | 27
CC(=O)Nc1ccc(NS(=O)(=O)c2c(C(=O)N3CCCCCC3)c(C)n(C)c2C)cc1 | -1% | . | 7 | 6% | 1% | .
S=c1[nH]nc(-c2cccs2)n1/N=C/c1cn(-c2ccccc2)nc1-c1cccs1 | . | . | 30* | 5% | -29% | 14
COc1cc(CN(C)CC(=O)c2[nH]c(C)c(C(C)=O)c2C)ccc1OC(F)F | -2% | -28 | -3 | 8.2µM* | 3.7µM* | 5
COc1ccccc1-n1c(=O)n(C)c2c(C(N)=O)nc(-c3cc(OC)c(OC)c(OC)c3)nc21 | -4% | . | 6 | . | . | .
CC(Oc1ccc(C(=O)c2ccc(F)cc2)cc1)C(=O)N1CCOCC1 (configuration not stated) | 1% | 0 | 3 | -4% | -18% | -7
CN(C(=O)c1cc2c(cc1Br)OCO2)c1cccc2ccccc12 | -2% | 27 | 0 | ? | 21µM* | 47
c1ccc2c(c1)Sc1cnccc1N2CC1CO1 (configuration not stated) | 0% | -11 | 2 | 4.1µM* | 10µM* | 22
c1cncc(CNc2ncnc3ccc(-c4cccnc4)cc23)c1 | . | . | . | 0.0065µM* | 12µM* | .
COc1ccc(-c2cc(C(F)(F)F)nc(-n3cncn3)n2)cc1 | 20µM* | -11 | 0 | -15% | -27% | 16
CN(C)c1ccc(/C=C/C(=O)c2cccc(Br)c2)cc1 | -2% | ? | -17 | 15µM* | 21µM* | 8
O=C(CCC1N=C2c3ccccc3N=C(SCC(=O)Nc3cccc(Cl)c3)N2C1=O)NCc1ccco1 (configuration not stated) | -18% | . | 7 | ? | ? | .
O=C(c1cccc(F)c1)N1CCC[C@@]2(CCN(Cc3ccncc3)C2)C1 | . | . | . | 9% | -21% | .
Cc1cc(C(=O)CSc2ncn[nH]2)c(C)n1-c1cccc(S(=O)(=O)N2CCOCC2)c1 | 0% | -17 | 2 | ? | 18µM* | 7
O=C(N/N=C/c1ccc([N+](=O)[O-])o1)c1ccncc1 | . | 7 | -4 | 9.2µM* | 9.2µM* | -1
Cc1ccc(C(=O)N2CCn3c4c(c5cc(C)ccc53)CCCC42)cc1 (configuration not stated) | ? | . | 0 | ? | ? | .
COc1cc(/C=C/C(=O)OCC(=O)NCc2ccc(F)cc2)ccc1O | . | 67 | 2 | 2.6µM* | 2.3µM* | -5
CC(=O)N1CCC2(CC1)CN(c1ccccc1)C2 | . | . | . | ? | -21% | .
CCOC(=O)N1CCN(C2CC(=O)N(c3ccc(F)cc3)C2=O)CC1 (configuration not stated) | -2% | 16 | 2 | -1% | -15% | 13
CCOC(=O)CC(=O)CSc1nc2c(cc1C#N)CCCCC2 | 205% | 44 | 0 | 3% | -3% | 9
Fc1ccccc1NC(=S)N/N=C/c1ccccc1Br | 1% | 13 | -20 | ? | ? | -79*
Cc1cccc(N=C2NC(=O)/C(=C/C=C/c3ccco3)S2)c1 | -3% | -10 | -16 | 13µM* | 23µM* | -23
Cc1ccc(C(=O)NC(=S)Nc2ccc(CN3CCOCC3)cc2)cc1 | 0% | -29 | -7 | 21µM* | ? | -17
SMILES | ClpP mod | IL-1B inflam inh | DRD3 agonist | TDP1 cell CPT | TDP1 cell noCPT | DRD3 antagonist
Cc1ccc(F)cc1NC(=S)NCCc1ccccc1 | 0% | -15 | -1 | ? | 26µM* | -19
CC(=O)N1c2c(cc(Br)cc2S(=O)(=O)N2CCN(C(=O)c3ccco3)CC2)CC1C (configuration not stated) | 0% | 0 | 2 | 21µM* | 18µM* | 6
CCCCOc1ccc(C(=O)NCC(=O)NCC(c2ccc(F)cc2)N2CCOCC2)cc1 (configuration not stated) | -1% | -14 | 1 | ? | ? | 11
CCN1CCN(c2ccc(S(=O)(=O)N3CCCCC3)cc2NC(=O)/C=C/c2cc(OC)ccc2OC)CC1 | -26% | -98* | -3 | 16µM* | ? | -23
CCOc1ccccc1-c1nnc(SCC(=O)NC2CC2)n1CC | 1% | 26 | 0 | 5% | 4% | 3
CCCCn1c(N)c(N(CC(C)C)C(=O)C2CCN(S(=O)(=O)c3ccc(F)cc3)CC2)c(=O)[nH]c1=O | -1% | i | 1 | 5% | 4% | 20
N#CC1=C(N)c2ccccc2CC12CCCCC2 | -4% | -52* | -17 | ? | ? | -22
COc1cccc(CNC(=O)CCCn2nc(C)c3c(C)n(-c4ccccc4)nc3c2=O)c1 | -4% | -24 | -1 | ? | 4% | 3
Cc1ccccc1C(=O)N1CCC(C(=O)NCCc2ccc(S(N)(=O)=O)cc2)CC1 | . | -2 | 18 | ? | -1% | 12
COc1ccccc1CCC(=O)Nc1ccc(C)cc1Cl | . | -10 | 2 | -5% | -8% | -7
COc1ccc(N/C(=C/[N+](=O)[O-])SC)cc1 | . | -57* | -2 | 5% | -10% | -6
Cc1ccc(CNC(=O)c2ccc(Cn3c(SCc4ccccc4F)nc4cccnc43)cc2)cc1 | 5% | . | -16 | ? | ? | .
COCCCn1c(=NC(=O)c2ccncc2)c(C#N)cc2c(=O)n3cccc(C)c3nc21 | 0.71µM* | 14 | 3 | ? | ? | 0
CC(C)c1ccc(OC(=O)c2ccc3c(=O)n4c(nc3c2)CCC4)cc1 | 1% | -2 | 0 | ? | ? | -1
Cc1ccc(C(=O)NCC(=O)Nc2ccccc2C)o1 | 1% | 5 | 2 | 9% | -4% | 21
Cc1ccc(S(=O)(=O)N2CCCC(C(=O)NCCc3ccc(S(N)(=O)=O)cc3)C2)cc1 (configuration not stated) | . | 7 | -5 | ? | ? | -10
Cc1ccc(-c2c3c(=O)n(C)c(=O)n(C)c3c3n2-c2ccccc2NC3c2ccc(C)cc2O)cc1 (configuration not stated) | 4% | . | 47* | 21µM* | 21µM* | .

Screening data deposited in PubChem BioAssay by National Center for Advancing Translational Sciences (NCATS).
